A selection: hits, their analogues and other compounds. The true share with any hit is near 1.3%.
NTR1 agonist: agonists of human neurotensin receptor NTR1. NTR1-U2OS beta-arrestin-GFP spot imaging, agonist mode. AID 493036. activation, % at 20 µM. 330,000 compounds, 0.17% hits;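 active = activation at or above 40% of the spot to cytoplasm intensity ratio, with at least 20 cells analyzed; inconclusive = wells under 20 cells, flagged as cytotoxic or low count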;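 note: 0% = DMSO without peptide and 100% = 100 nM NTR1 peptide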
Bfl-1 A1 inh: inhibitors of the anti-apoptotic protein A1, read as caspase activation; caspase activation, % (concentration not given with the values); MEF A1-2A-BIM cells, Caspase-Glo 3/7 luminescence, 3 h; percent of clofoctol response, vehicle zero; 330,000 compounds, 0.066% hits;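 active = over half of replicate activation scores above 10%, or exactly half above 10 with the replicate mean above 10; inconclusive = replicate mean below 10 yet half the replicates above 10; inactive = over half of replicates below 10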
Beta2AR agonist: activates human beta-2 adrenergic receptor causing internalization. response, % (concentration not given with the values). Am2.2-beta2AR cells, FAP receptor internalization, flow cytometry. AID 504454. 340,000 compounds, 0.43% hits;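 active = response above a set limit, near 3 SD of response in nonfluorescent compounds, cut at about 42% in these data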
Target sequence (P07550 whole entry, looked up): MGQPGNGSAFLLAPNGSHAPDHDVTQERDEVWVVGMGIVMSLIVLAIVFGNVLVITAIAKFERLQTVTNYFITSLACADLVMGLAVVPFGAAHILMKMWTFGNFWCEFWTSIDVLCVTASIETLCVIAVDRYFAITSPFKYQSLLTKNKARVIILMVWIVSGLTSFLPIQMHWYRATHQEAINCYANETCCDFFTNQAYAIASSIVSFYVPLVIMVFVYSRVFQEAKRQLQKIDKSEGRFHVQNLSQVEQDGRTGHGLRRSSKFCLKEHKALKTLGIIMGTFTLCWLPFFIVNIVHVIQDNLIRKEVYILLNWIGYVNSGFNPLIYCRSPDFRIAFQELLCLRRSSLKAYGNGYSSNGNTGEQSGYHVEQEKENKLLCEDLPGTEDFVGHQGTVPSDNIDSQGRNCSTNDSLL
GRK2 inh: inhibitors of human GRK2 displacing RNA aptamer | AID 488847 | inhibition of aptamer binding, % at 10 µM | 330,000 compounds, 0.59% hits | bead flow cytometry, FAM-aptamer displacement from GRK2 | P25098;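 active = inhibition of aptamer binding above 40%, roughly 3 SD of noise, on plates passing a quality check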;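 note: median bead fluorescence of bound FAM aptamer so fluorescent compounds give negative values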
VLA-4 inh: inhibition in a human VLA-4 binding assay; P13612; VLA-4 expressing cells, ligand binding flow cytometry; inhibition, % (about 7 µM as worked out from the volumes in the protocol); 330,000 compounds, 0.2% hits; AID 2557; in the data active = inhibition above about 50%
GRK2 CP1: confirmation of human GRK2 inhibitors displacing RNA aptamer; shares compounds with GRK2 inh; bead-bound GRK2, FAM-aptamer displacement, flow cytometry; aptamer displacement, % at 10 µM; 2,000 compounds, 4% hits; AID 504451;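 active = aptamer displacement above 40%, near three times the noise of non-fluorescent compounds, on plates passing quality checks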;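 note: negative values mostly reflect intrinsic compound fluorescence rather than true enhancement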
FAM quench CP1: counter-screen for GRK2 aptamer inhibitors: fluorescent aptamer quenchers; shares compounds with GRK2 inh; Carboxyfluorescein RNA aptamer on beads, flow cytometry quenching; active compounds read low; fluorescence response (% of DMSO), % at 10 µM; 2,000 tested, under 10 active; AID 504580;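 active = compounds that quench the bead-bound fluorescent RNA probe, cutting fluorescence to under half of the solvent control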;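 note: counterscreen run without GRK2 so only probe quenching by compound is measured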
GRK2 confirm 2: human GRK2 inhibition confirmation, cherry pick 2 | shares compounds with GRK2 inh | bead-bound GRK2, FAM-aptamer displacement, flow cytometry | inhibition of aptamer binding, % at 10 µM | 360 tested, under 10 active | AID 504782;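 active = inhibition of aptamer binding above 40%, about triple the noise seen with nonglowing compounds, on plates passing quality control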;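 note: negative values mostly come from compounds that fluoresce themselves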
FAM quench SP: quenches fluorescent RNA aptamer, GRK2 hit artifact; shares compounds with GRK2 inh; fluorescence response vs DMSO, % at 10 µM; 360 tested, under 10 active; carboxyfluorescein RNA aptamer beads, flow cytometry quenching; active compounds read low; AID 588494;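 active = response vs DMSO under 50%, meaning signal dropped by over half, treated as fluorescence quencher; inconclusive = no clear call, values can overlap the other calls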;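 note: labelled aptamer on streptavidin beads without GRK2 as a quench counter-screen; 100% = bead fluorescence of DMSO wells and lower means quenching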
Numbers without * were called inactive; ? = inconclusive; . = no result given.

SMILES	NTR1 agonist	Bfl-1 A1 inh	Beta2AR agonist	GRK2 inh	VLA-4 inh	GRK2 CP1	FAM quench CP1	others
COc1ccc(C2CC(c3cccs3)=NN2C(=O)c2ccc(Br)o2)cc1 (stereo unspecified)	7	1	-26	86*	0	.	.	GRK2 confirm 2=15;FAM quench SP=108
CN(C)S(=O)(=O)c1cccc(NC(=O)COc2ccc(S(=O)(=O)N3CCOCC3)cc2Cl)c1	1	0	14	0	0	.	.
C[C@H]1CCC2[C@](C)(CO)[C@@H](O)CC[C@]2(C)[C@@]12CCC(CO)(CCO)O2 (stereo partly specified)	1	1	1	44*	1	.	.	GRK2 confirm 2=14;FAM quench SP=102
CC(=O)NC(CC(=O)N(Cc1ccccc1)c1cccc(C)c1)c1ccccc1 (stereo unspecified)	-1	0	4	1	-9	.	.
COc1cc(OC)c(C(=O)OCC(=O)NCC2CCCCC2)cc1OC	-1	.	7	.	.	.	.
Cc1ccc(S(=O)(=O)N2CCN(C(=O)c3cc4c(s3)CCCC4)CC2)cc1	7	0	-5	1	-3	.	.
CC(=O)Nc1ccc(NC(=O)COc2ccc(S(=O)(=O)N3CCCC3)cc2C)cc1	-1	1	-6	1	11	.	.
Cc1ccc(CONC(=O)c2cccc([N+](=O)[O-])c2)cc1	-2	-3	-1	43*	31	.	.	GRK2 confirm 2=-11;FAM quench SP=100
C[n+]1c2n(c3ccccc31)N=C(c1cc(C(C)(C)C)c(O)c(C(C)(C)C)c1)CS2	16	0	8	64*	5	-1	101
O=c1c2ccccc2nc2n1C(CBr)CN2 (stereo unspecified)	1	0	6	0	3	.	.
CC(C)(C)c1nnc(NC(=O)CCS(=O)(=O)c2ccccc2)s1	0	0	-2	6	7	1	97
CCOC(=O)c1ccc(NC(=O)COC)cc1	-2	-1	10	1	7	.	.
CC(C)=C1C2CCC1C1C(=O)N(c3ccc4c(c3)OCO4)C(=O)C21 (stereo unspecified)	1	0	4	48*	6	.	.	GRK2 confirm 2=-42;FAM quench SP=101
O=C(Nn1cnnc1)c1cc(Br)ccc1Cl	0	-1	1	53*	8	-1	100
COC1=NC(=C(c2ccccc2)c2ccccc2)OC1=O	.	.	2	.	.	.	.
O=Cc1nc(-c2ccccc2Cl)n2ccccc12	2	1	0	45*	2	-5	97
CC(C)CC(=O)Nc1ccc(Oc2ccc3c(c2)C(=O)NC3=O)cc1	1	0	7	2	2	.	.
CCN(C(=O)COC(=O)Cc1ccc(F)cc1)c1c(N)n(Cc2ccccc2)c(=O)[nH]c1=O	-2	1	0	0	-4	.	.
COCCNCCCOc1ccc(C(C)(C)c2ccccc2)cc1	0	1	-4	100*	14	.	.	GRK2 confirm 2=-1;FAM quench SP=101
Cc1ccccc1NC(=O)N1CCN(C/C=C/c2ccccc2)CC1	0	2	-3	66*	8	3	99
CC(NC(=O)c1ccccc1)c1nnc(SCC(=O)NC2=NCCS2)n1C (stereo unspecified)	1	0	-5	2	10	.	.
Cc1nc2cc(N3CCCCC3)c(NC(=O)c3ccncc3)cc2c(=O)n1Cc1ccccc1	.	.	4	.	.	.	.
O=C1CN(C(=O)COC(=O)COc2ccccc2)c2ccccc2N1	2	0	8	1	9	.	.
CC(C)(C)c1ccc(S(=O)(=O)N2CCN(c3ccccn3)CC2)cc1	-2	-1	-8	1	-6	.	.
COc1ccccc1N1CCN(C(=O)CSc2nc3ccccc3[nH]2)CC1	-2	0	0	96*	-19	-28	103
O=C(Nc1cccc([N+](=O)[O-])c1)c1cccc(C(=O)Nc2cccc([N+](=O)[O-])c2)c1	2	-1	0	67*	39	27	101
N=C1/C(=C\c2ccc(Br)o2)C(=O)N=C2SC(CC(=O)N3CCCCC3)=NN12	1	0	2	15	-3	.	.

Bioassay records from PubChem BioAssay.
